T1: RBFOX1 RRM RbFoxmut (Fox-RRM*) (Homo sapiens, UniProt Q9NWB1 109-208, R118D;E147R;N151S;E152T)
T1 sequence: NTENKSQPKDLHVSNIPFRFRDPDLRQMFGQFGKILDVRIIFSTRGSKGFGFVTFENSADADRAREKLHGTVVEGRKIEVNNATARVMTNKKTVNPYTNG

B1: UCGACUC (DNA:RNA)
RNA: GGGAGACCGGAAUUCAGAUUGUCCUCGACUCUUAAAUCCCGUCGUAGCCACCA
DNA 1: CAATCTGAATTCCGGTCTCCC
DNA 2: TGGTGGCTACGACGGGATT
B2: UACACUA (DNA:RNA)
RNA: B1 RNA with C26A, G27C, C31A
DNA 1: CAATCTGAATTCCGGTCTCCC
DNA 2: TGGTGGCTACGACGGGATT
B3: UCCUGAU (DNA:RNA)
RNA: B1 RNA with G27C, A28U, C29G, U30A, C31U
DNA 1: CAATCTGAATTCCGGTCTCCC
DNA 2: TGGTGGCTACGACGGGATT
B4: ACCUCGU (DNA:RNA)
RNA: B1 RNA with U25A, G27C, A28U, U30G, C31U
DNA 1: CAATCTGAATTCCGGTCTCCC
DNA 2: TGGTGGCTACGACGGGATT
B5: GAGUAGC (DNA:RNA)
RNA: B1 RNA with U25G, C26A, A28U, C29A, U30G
DNA 1: CAATCTGAATTCCGGTCTCCC
DNA 2: TGGTGGCTACGACGGGATT
B6: ACCAGAA (DNA:RNA)
RNA: B1 RNA with U25A, G27C, C29G, U30A, C31A
DNA 1: CAATCTGAATTCCGGTCTCCC
DNA 2: TGGTGGCTACGACGGGATT
B7: GAUUGAC (DNA:RNA)
RNA: B1 RNA with U25G, C26A, G27U, A28U, C29G, U30A
DNA 1: CAATCTGAATTCCGGTCTCCC
DNA 2: TGGTGGCTACGACGGGATT
B8: AGAUUGA (DNA:RNA)
RNA: GGGAGACCGGAAUUCAGAUUGUCCAGAUUGAUUAAAUCCCGUCGUAGCCACCA
DNA 1: CAATCTGAATTCCGGTCTCCC
DNA 2: TGGTGGCTACGACGGGATT
B9: CGAUGAC (DNA:RNA)
RNA: B8 RNA with A25C, U29G, G30A, A31C
DNA 1: CAATCTGAATTCCGGTCTCCC
DNA 2: TGGTGGCTACGACGGGATT
B10: GAAUGAC (DNA:RNA)
RNA: B8 RNA with A25G, G26A, U29G, G30A, A31C
DNA 1: CAATCTGAATTCCGGTCTCCC
DNA 2: TGGTGGCTACGACGGGATT
B11: AGAAUGA (DNA:RNA)
RNA: B8 RNA with U28A
DNA 1: CAATCTGAATTCCGGTCTCCC
DNA 2: TGGTGGCTACGACGGGATT
B12: UGAAUAU (DNA:RNA)
RNA: B8 RNA with A25U, U28A, G30A, A31U
DNA 1: CAATCTGAATTCCGGTCTCCC
DNA 2: TGGTGGCTACGACGGGATT
B13: AGAUUAU (DNA:RNA)
RNA: B8 RNA with G30A, A31U
DNA 1: CAATCTGAATTCCGGTCTCCC
DNA 2: TGGTGGCTACGACGGGATT
B14: AAUCAGU (DNA:RNA)
RNA: B8 RNA with G26A, A27U, U28C, U29A, A31U
DNA 1: CAATCTGAATTCCGGTCTCCC
DNA 2: TGGTGGCTACGACGGGATT
B15: GCAACGU (DNA:RNA)
RNA: B1 RNA with U25G, G27A, U30G, C31U
DNA 1: CAATCTGAATTCCGGTCTCCC
DNA 2: TGGTGGCTACGACGGGATT
B16: UGGCAUC (DNA:RNA)
RNA: B1 RNA with C26G, A28C, C29A
DNA 1: CAATCTGAATTCCGGTCTCCC
DNA 2: TGGTGGCTACGACGGGATT
B17: UGGCAUA (DNA:RNA)
RNA: B1 RNA with C26G, A28C, C29A, C31A
DNA 1: CAATCTGAATTCCGGTCTCCC
DNA 2: TGGTGGCTACGACGGGATT
B18: UGGCAGA (DNA:RNA)
RNA: B8 RNA with A25U, A27G, U28C, U29A
DNA 1: CAATCTGAATTCCGGTCTCCC
DNA 2: TGGTGGCTACGACGGGATT
B19: UGGCAUG (DNA:RNA)
RNA: B1 RNA with C26G, A28C, C29A, C31G
DNA 1: CAATCTGAATTCCGGTCTCCC
DNA 2: TGGTGGCTACGACGGGATT
B20: UGGCAUU (DNA:RNA)
RNA: B1 RNA with C26G, A28C, C29A, C31U
DNA 1: CAATCTGAATTCCGGTCTCCC
DNA 2: TGGTGGCTACGACGGGATT
B21: UGGCACC (DNA:RNA)
RNA: B1 RNA with C26G, A28C, C29A, U30C
DNA 1: CAATCTGAATTCCGGTCTCCC
DNA 2: TGGTGGCTACGACGGGATT
B22: UAUCAAU (DNA:RNA)
RNA: B1 RNA with C26A, G27U, A28C, C29A, U30A, C31U
DNA 1: CAATCTGAATTCCGGTCTCCC
DNA 2: TGGTGGCTACGACGGGATT
B23: CCACUGA (DNA:RNA)
RNA: B8 RNA with A25C, G26C, U28C
DNA 1: CAATCTGAATTCCGGTCTCCC
DNA 2: TGGTGGCTACGACGGGATT
B24: UCUUCCC (DNA:RNA)
RNA: B1 RNA with G27U, A28U, U30C
DNA 1: CAATCTGAATTCCGGTCTCCC
DNA 2: TGGTGGCTACGACGGGATT
B25: UUAUACA (DNA:RNA)
RNA: B8 RNA with A25U, G26U, U29A, G30C
DNA 1: CAATCTGAATTCCGGTCTCCC
DNA 2: TGGTGGCTACGACGGGATT
B26: CAUUUCC (DNA:RNA)
RNA: B8 RNA with A25C, G26A, A27U, G30C, A31C
DNA 1: CAATCTGAATTCCGGTCTCCC
DNA 2: TGGTGGCTACGACGGGATT
B27: UUAUGUA (DNA:RNA)
RNA: B8 RNA with A25U, G26U, U29G, G30U
DNA 1: CAATCTGAATTCCGGTCTCCC
DNA 2: TGGTGGCTACGACGGGATT
B28: GUGUCCG (DNA:RNA)
RNA: B1 RNA with U25G, C26U, A28U, U30C, C31G
DNA 1: CAATCTGAATTCCGGTCTCCC
DNA 2: TGGTGGCTACGACGGGATT
B29: CGUGUCG (DNA:RNA)
RNA: B8 RNA with A25C, A27U, U28G, G30C, A31G
DNA 1: CAATCTGAATTCCGGTCTCCC
DNA 2: TGGTGGCTACGACGGGATT
B30: GGAUGUC (DNA:RNA)
RNA: B8 RNA with A25G, U29G, G30U, A31C
DNA 1: CAATCTGAATTCCGGTCTCCC
DNA 2: TGGTGGCTACGACGGGATT
B31: GUGUAUG (DNA:RNA)
RNA: B1 RNA with U25G, C26U, A28U, C29A, C31G
DNA 1: CAATCTGAATTCCGGTCTCCC
DNA 2: TGGTGGCTACGACGGGATT
B32: GGAUGUG (DNA:RNA)
RNA: B8 RNA with A25G, U29G, G30U, A31G
DNA 1: CAATCTGAATTCCGGTCTCCC
DNA 2: TGGTGGCTACGACGGGATT
B33: GUAUGUG (DNA:RNA)
RNA: B8 RNA with A25G, G26U, U29G, G30U, A31G
DNA 1: CAATCTGAATTCCGGTCTCCC
DNA 2: TGGTGGCTACGACGGGATT
B34: CUAUGUG (DNA:RNA)
RNA: B8 RNA with A25C, G26U, U29G, G30U, A31G
DNA 1: CAATCTGAATTCCGGTCTCCC
DNA 2: TGGTGGCTACGACGGGATT
B35: UAUGUCC (DNA:RNA)
RNA: B1 RNA with C26A, G27U, A28G, C29U, U30C
DNA 1: CAATCTGAATTCCGGTCTCCC
DNA 2: TGGTGGCTACGACGGGATT
B36: GGAGAUG (DNA:RNA)
RNA: B8 RNA with A25G, U28G, U29A, G30U, A31G
DNA 1: CAATCTGAATTCCGGTCTCCC
DNA 2: TGGTGGCTACGACGGGATT
B37: UUGUAUG (DNA:RNA)
RNA: B1 RNA with C26U, A28U, C29A, C31G
DNA 1: CAATCTGAATTCCGGTCTCCC
DNA 2: TGGTGGCTACGACGGGATT
B38: CGUUGUG (DNA:RNA)
RNA: B8 RNA with A25C, A27U, U29G, G30U, A31G
DNA 1: CAATCTGAATTCCGGTCTCCC
DNA 2: TGGTGGCTACGACGGGATT

Changes are numbered by the printed parent chain; changes in the protein carry UniProt numbers. Over roughly 16,000 sequences, “ka relative to ugcaugu” has its median near 0.096; the highest 2% begin near 0.35. What follows is part of a selection rich in the highest values, with near analogues and random picks from the rest.

This assay has as its target T1, RBFOX1 RRM RbFoxmut (Fox-RRM*). The assay can be described thus: EMSA; HiTS-Eq, 1 nM pool, 10 min; buffer printed only for the single-RNA assays: 10 mM Tris pH 7.5, 150 mM NaCl, 3.4 mM EDTA, 0.001% NP-40, 30 C. The following applies: tags: His6 N-terminal (pET28a); label: 5' 32P. In short, it runs like this: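 Relative association constants, normalised to the cognate motif, were derived by comparing read counts of each RNA species with those of the control reaction. The RNA sequenced was the free fraction, separated by 8% native PAGE after a 10 min equilibration in 50 µL of 1 nM 5′-radiolabelled RNA (7 randomized nucleotides) with increasing concentrations of purified wild-type or mutant RbFox RRM.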
In general terms: A gel shift assay detects complexes by their altered migration in electrophoresis.
Take B1: the binding signal was 0.0668 KA relative to UGCAUGU.

Take B2: the binding signal is 0.0954 KA relative to UGCAUGU.

Take B3: the binding signal is 0.0975 KA relative to UGCAUGU.

As for B4, the binding signal was 0.106 KA relative to UGCAUGU.

For B5, the binding signal is 0.108 KA relative to UGCAUGU.

Consider B6, for which the binding signal is 0.0963 KA relative to UGCAUGU.

Take B7: the binding signal is 0.109 KA relative to UGCAUGU.

As to B8, the binding signal is 0.117 KA relative to UGCAUGU.

Turning to B9, the binding signal was 0.141 KA relative to UGCAUGU.

Turning to B10, the binding signal is 0.829 KA relative to UGCAUGU.

Regarding B11, the binding signal was 0.646 KA relative to UGCAUGU.

Consider B12, for which the binding signal was 0.0814 KA relative to UGCAUGU.

With B13, the binding signal was 0.124 KA relative to UGCAUGU.

Consider B14, for which the binding signal was 0.0868 KA relative to UGCAUGU.

Turning to B15, the binding signal was 0.094 KA relative to UGCAUGU.

Regarding B16, the binding signal was 0.411 KA relative to UGCAUGU.

For the molecule B17, the binding signal was 0.127 KA relative to UGCAUGU.

On to B18, for which the binding signal is 0.0918 KA relative to UGCAUGU.

In the case of B19, the binding signal was 1.17 KA relative to UGCAUGU.

On to B20, for which the binding signal was 0.1 KA relative to UGCAUGU.

Turning to B21, the binding signal is 0.113 KA relative to UGCAUGU.

B22: the binding signal was 0.0491 KA relative to UGCAUGU.

As to B23, the binding signal is 0.123 KA relative to UGCAUGU.

For B24, the binding signal is 0.0652 KA relative to UGCAUGU.

For the molecule B25, the binding signal was 0.0696 KA relative to UGCAUGU.

As for B26, the binding signal was 0.0842 KA relative to UGCAUGU.

Regarding B27, the binding signal was 0.19 KA relative to UGCAUGU.

As to B28, the binding signal is 0.216 KA relative to UGCAUGU.

As to B29, the binding signal is 0.126 KA relative to UGCAUGU.

In the case of B30, the binding signal was 0.295 KA relative to UGCAUGU.

Turning to B31, the binding signal is 1.38 KA relative to UGCAUGU.

With B32, the binding signal was 0.451 KA relative to UGCAUGU.

B33: the binding signal is 0.787 KA relative to UGCAUGU.

As to B34, the binding signal was 0.134 KA relative to UGCAUGU.

With B35, the binding signal is 0.107 KA relative to UGCAUGU.

Turning to B36, the binding signal is 0.312 KA relative to UGCAUGU.

Regarding B37, the binding signal is 1.24 KA relative to UGCAUGU.

Regarding B38, the binding signal was 0.17 KA relative to UGCAUGU.

The record behind these values is paper PMC9911399, “Two distinct binding modes provide the RNA-binding protein RbFox with extraordinary sequence specificity”.
